Several values for one entry are separate records, joined by “and”; a condition that tells them apart may be missing. Equal values may be shown once. Inconclusive results are not listed. Values without a mark were called inactive. Activity calls are given as the source filed them. Calls follow the shape of the dose curve; as a rule, active = well fitted curve in the direction sought with a large enough effect; inconclusive = small, poorly fitted or top-dose-only effect, or another doubt; inactive = no such curve, though single readings can be large or run the other way.
Test: qHTS Assay for Identifying Gametocytocidal Compounds (AID 743244);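 as to max response: actives lower the fluorescent signal which means gametocytes are killed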
Conditions: P. falciparum 3D7 stage III-V gametocytes, alamarBlue, 72 h; max response: active compounds read low
How it was run: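 Fluorescence at Ex 525/Em 598 nm, recorded 24 h after alamarBlue addition, reports residual metabolic activity of 3D7 gametocytes (stages III–V) following 72 h compound exposure at 37 °C, 5% CO2.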
% is scaled to controls: 0 for no effect and ±100 for the full control effect; potency is read from the fitted curve at half-maximal effect.

| SMILES | max response | Potency |
| --- | --- | --- |
| Cc1cccc(C)c1NC(=O)C1CCCCN1C (stereo not given) | -1.88% | – |
| OCC1(CO)COC(C(Cl)(Cl)Cl)OC1 | 24.4% | – |
| CS(=O)(=O)c1ccc([C@@H](O)[C@@H](COC(=O)CN)NC(=O)C(Cl)Cl)cc1 | 0.65% | – |
| CC(C)(C)c1ccc2c(S(=O)(=O)O)c(C(C)(C)C)ccc2c1 | 10.3% and 35.8% | – |
| COc1cc2c(cc1OC)[C@@H](Cc1cc(OC)c(OC)c(OC)c1)[N+](C)(CCCOC(=O)CC/C=C/CCC(=O)OCCC[N+]1(C)CCc3cc(OC)c(OC)cc3[C@H]1Cc1cc(OC)c(OC)c(OC)c1)CC2 (stereo not given in full) | 7.25% and 6.59% | – |
| CCCCC(CC)CCC(CC(C)C)OS(=O)(=O)O (stereo not given) | 17.4% and 3.69% | – |
| OCCCNc1ccccc1 | -7.9% | – |
| CC1CC(OC(=O)C(O)c2ccccc2)CC(C)(C)C1 (stereo not given) | 25% | – |
| CCOc1ccc(NC(=S)Nc2ccc(OCC)cc2)cc1 | 1.34% | – |
| CC(C)(Oc1ccc(C2CCCc3ccccc32)cc1)C(=O)O (stereo not given) | -6.04% | – |
| COC(=O)[C@@H](N)CS | 0.957% | – |
| CC1=CC(=C(c2ccc(N)cc2)c2ccc(N)cc2)C=CC1=N | – | 7.94 µM (active) |
| O=C(OC[C@H]1O[C@](O)(COC(=O)c2cccnc2)[C@@H](OC(=O)c2cccnc2)[C@@H]1OC(=O)c1cccnc1)c1cccnc1 | -9.26% | – |
| Oc1cc(O)cc(O)c1 | 16.3% | – |
| CC(=O)O[C@@H]1CC2CCC1(C)C2(C)C (stereo not given in full) | 7.45% | – |

— PubChem BioAssay (NCATS)
